Compounds without any hit were thinned out: in the full panel of roughly 83,000, 20% have a hit.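 Treatment: one concentration, 48 hours, 96-well format. Scoring: percent growth, with anything below 10 considered active.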 Active and inactive are the calls of the source.
Experiments:
Assay in all cases: NCI-60 one-dose screen, 48 h (100 = growth as untreated, 0 = no growth, -100 = all killed)
Conditions in all cases: 10 µM unless noted
SR leukemia = test system: SR leukemia
RPMI-8226 leukemia = test system: RPMI-8226 leukemia
OVCAR-8 ovarian = test system: OVCAR-8 ovarian
OVCAR-5 ovarian = test system: OVCAR-5 ovarian
OVCAR-4 ovarian = test system: OVCAR-4 ovarian
SK-OV-3 ovarian = test system: SK-OV-3 ovarian
IGROV1 ovarian = test system: IGROV1 ovarian
OVCAR-3 ovarian = test system: OVCAR-3 ovarian
HS 578T breast = test system: HS 578T breast
NCI/ADR-RES ovarian = test system: NCI/ADR-RES ovarian
T-47D breast = test system: T-47D breast
BT-549 breast = test system: BT-549 breast
MDA-MB-435 melanoma = test system: MDA-MB-435 melanoma
SW-620 colon = test system: SW-620 colon
MCF7 breast = test system: MCF7 breast
HCT-116 colon = test system: HCT-116 colon
HCC-2998 colon = test system: HCC-2998 colon
KM12 colon = test system: KM12 colon
MDA-MB-468 breast = test system: MDA-MB-468 breast

Measured: growth

COc1ccc(-c2nc3cc(C)ccc3n2CC(=O)N=Nc2c(O)[nH]c3ccc(OC)cc23)cc1
active: SR leukemia -21.1% | RPMI-8226 leukemia -14.7% | OVCAR-8 ovarian -68.8% | OVCAR-5 ovarian -48.2% | OVCAR-4 ovarian -58.1% | SK-OV-3 ovarian -17.7% | IGROV1 ovarian -17.3% | OVCAR-3 ovarian -71.8% | HS 578T breast -23.4% | NCI/ADR-RES ovarian -56.1% | T-47D breast -60% | BT-549 breast -85.4% | MDA-MB-435 melanoma -67.8% | SW-620 colon -48.2% | MCF7 breast -50.3% | HCT-116 colon -97.4% | HCC-2998 colon -67.9% | KM12 colon -79.5% | MDA-MB-468 breast -77.1%

Cc1sc(C(NC(=O)OCCn2c([N+](=O)[O-])cnc2C)C(F)(F)Cl)nc1-c1ccc(OC(F)(F)F)cc1 (centres undefined)
active: SR leukemia 5.16% | RPMI-8226 leukemia 2.36% | OVCAR-8 ovarian -65.9% | OVCAR-5 ovarian -96% | OVCAR-4 ovarian -37.7% | SK-OV-3 ovarian -84.8% | IGROV1 ovarian -80.6% | OVCAR-3 ovarian -59.6% | HS 578T breast -31.1% | NCI/ADR-RES ovarian -78.6% | T-47D breast -66.1% | BT-549 breast -92.2% | MDA-MB-435 melanoma -43.7% | SW-620 colon -67.1% | MCF7 breast -85.1% | HCT-116 colon -80.3% | HCC-2998 colon -96.6% | KM12 colon -61.9% | MDA-MB-468 breast -93.4%

COc1cc2nc(SCc3ccccc3)n(-c3ccc(Cl)cc3)c(=O)c2cc1OC
inactive: RPMI-8226 leukemia 34% | OVCAR-5 ovarian 34.3% | T-47D breast 45% | MDA-MB-435 melanoma 30.3% | MCF7 breast 14.7% | HCC-2998 colon 20.3% | KM12 colon 40.5%
active: SR leukemia 5.33% | OVCAR-8 ovarian -19.9% | OVCAR-4 ovarian -55.6% | SK-OV-3 ovarian -19.1% | IGROV1 ovarian 4.02% | OVCAR-3 ovarian -42.6% | HS 578T breast -9.89% | NCI/ADR-RES ovarian -30.4% | BT-549 breast 0.336% | SW-620 colon 9.44% | HCT-116 colon -41% | MDA-MB-468 breast -10.9%

COc1ccc(/C=C/c2n(Cc3ccc4ccccc4c3)c3ccccc3[n+]2Cc2ccc3ccccc3c2)cc1
active: SR leukemia -34.9% | RPMI-8226 leukemia -48.5% | OVCAR-8 ovarian -75.2% | OVCAR-5 ovarian -98.4% | OVCAR-4 ovarian -65% | SK-OV-3 ovarian -95.7% | IGROV1 ovarian -76.2% | OVCAR-3 ovarian -82.8% | HS 578T breast -59.3% | NCI/ADR-RES ovarian -53.4% | T-47D breast -70.1% | BT-549 breast -93.1% | MDA-MB-435 melanoma -91.1% | SW-620 colon -96.2% | MCF7 breast -71.3% | HCT-116 colon -95.3% | HCC-2998 colon -84.3% | KM12 colon -84.5% | MDA-MB-468 breast -83.9%

COc1cc(/C=C2\C(=N)N=C(SCc3nc4ccccc4[nH]3)NC2=O)ccc1O
inactive: SR leukemia 88.5% | RPMI-8226 leukemia 85% | OVCAR-8 ovarian 101% | OVCAR-5 ovarian 109% | OVCAR-4 ovarian 96.6% | SK-OV-3 ovarian 103% | IGROV1 ovarian 106% | OVCAR-3 ovarian 103% | HS 578T breast 93.3% | NCI/ADR-RES ovarian 99% | T-47D breast 99.8% | BT-549 breast 107% | MDA-MB-435 melanoma 99.7% | SW-620 colon 95.6% | MCF7 breast 93.7% | HCT-116 colon 99.8% | HCC-2998 colon 105% | KM12 colon 106% | MDA-MB-468 breast 106%

CN(C)c1nc(NCCNS(=O)(=O)c2ccc(C3=Nc4c(N)nc(N)nc4NC(c4ccc(Cl)cc4)C3)cc2)nc(Nc2ccc(F)cc2)n1 (centres undefined)
inactive: OVCAR-8 ovarian 46.2% | OVCAR-5 ovarian 72.6% | OVCAR-4 ovarian 45.6% | SK-OV-3 ovarian 90.3% | IGROV1 ovarian 51.5% | OVCAR-3 ovarian 51.9% | HS 578T breast 56.3% | NCI/ADR-RES ovarian 94.4% | T-47D breast 33.8% | BT-549 breast 15.4% | MDA-MB-435 melanoma 32.3% | SW-620 colon 33.4% | HCT-116 colon 15.3% | KM12 colon 19.4%
active: SR leukemia 0.305% | RPMI-8226 leukemia -2.32% | MCF7 breast 2.35% | HCC-2998 colon -0.0718% | MDA-MB-468 breast -35.5%

C#CCOc1ccc(/C=N/Nc2nc(-c3ccc(F)cc3)cs2)cc1OC
inactive: SR leukemia 25.5% | RPMI-8226 leukemia 35.5% | OVCAR-8 ovarian 63.8% | OVCAR-5 ovarian 84.9% | OVCAR-4 ovarian 65.6% | SK-OV-3 ovarian 88% | IGROV1 ovarian 72.6% | OVCAR-3 ovarian 71.2% | HS 578T breast 81.2% | NCI/ADR-RES ovarian 32.2% | T-47D breast 35.4% | BT-549 breast 24.5% | MDA-MB-435 melanoma 56.2% | SW-620 colon 86.7% | MCF7 breast 35.3% | HCT-116 colon 44.6% | HCC-2998 colon 92.9% | KM12 colon 59.9% | MDA-MB-468 breast 51.3%

O=S(=O)(Nc1cccc(-n2cnc3cc(-c4ccc(O)cc4)ccc32)c1)C1CC1
inactive: SR leukemia 13.2% | RPMI-8226 leukemia 23.9% | OVCAR-8 ovarian 19.8% | OVCAR-5 ovarian 47.1% | OVCAR-4 ovarian 48.3% | SK-OV-3 ovarian 35.6% | IGROV1 ovarian 35.3% | NCI/ADR-RES ovarian 25.1% | T-47D breast 27.3% | BT-549 breast 14.3% | SW-620 colon 31.1% | MCF7 breast 21.8% | HCT-116 colon 13.4% | HCC-2998 colon 40.8%
active: OVCAR-3 ovarian 2.82% | HS 578T breast -20.1% | MDA-MB-435 melanoma -21.3% | KM12 colon 6.07% | MDA-MB-468 breast 3.78%

Nc1nc(-c2ccccc2)c(N=Nc2ccc([N+](=O)[O-])cc2Cl)s1
inactive: SR leukemia 136% | RPMI-8226 leukemia 53% | OVCAR-8 ovarian 78.5% | OVCAR-5 ovarian 107% | OVCAR-4 ovarian 80.4% | SK-OV-3 ovarian 82% | IGROV1 ovarian 86.3% | OVCAR-3 ovarian 74.8% | HS 578T breast 85% | NCI/ADR-RES ovarian 89.6% | T-47D breast 40.7% | BT-549 breast 82.9% | MDA-MB-435 melanoma 87.1% | SW-620 colon 90.3% | MCF7 breast 68.1% | HCT-116 colon 70.1% | HCC-2998 colon 99.9% | KM12 colon 90.4% | MDA-MB-468 breast 55.8%

C=C1CCC2C3(C)COC(c4ccccc4)OC3CCC2(C)C1CC(NCc1ccccc1)C1=CCOC1=O (centres undefined)
inactive: SR leukemia 68.6% | RPMI-8226 leukemia 34.1% | OVCAR-8 ovarian 82.9% | OVCAR-5 ovarian 87.5% | OVCAR-4 ovarian 82.8% | SK-OV-3 ovarian 79.9% | IGROV1 ovarian 90.6% | OVCAR-3 ovarian 83% | HS 578T breast 78% | NCI/ADR-RES ovarian 77.7% | T-47D breast 63.6% | BT-549 breast 73.4% | MDA-MB-435 melanoma 85% | SW-620 colon 89.8% | MCF7 breast 70.2% | HCT-116 colon 69% | HCC-2998 colon 81.2% | KM12 colon 85.6% | MDA-MB-468 breast 49.3%

COc1cc2c(c(OC)c1OC)C(=O)CC(c1cccc(NC(=O)c3cc(NC(=O)[C@@H](N)CO)ccc3C)c1)O2 (some centres undefined)
inactive: SR leukemia 100% | RPMI-8226 leukemia 108% | OVCAR-8 ovarian 104% | OVCAR-5 ovarian 101% | OVCAR-4 ovarian 112% | SK-OV-3 ovarian 111% | IGROV1 ovarian 114% | OVCAR-3 ovarian 121% | HS 578T breast 110% | NCI/ADR-RES ovarian 104% | T-47D breast 110% | BT-549 breast 121% | MDA-MB-435 melanoma 120% | SW-620 colon 119% | MCF7 breast 103% | HCT-116 colon 116% | HCC-2998 colon 115% | KM12 colon 108% | MDA-MB-468 breast 92.6%

COc1ccc(N2N=C(c3ccc4c(c3)OCO4)CC2c2cccc(NC(=O)CCCNS(=O)(=O)c3ccc(F)cc3)c2)cc1 (centres undefined)
inactive: SR leukemia 18.3% | RPMI-8226 leukemia 39.4% | OVCAR-8 ovarian 78.8% | OVCAR-5 ovarian 99.2% | OVCAR-4 ovarian 57.5% | SK-OV-3 ovarian 83.5% | IGROV1 ovarian 90.7% | OVCAR-3 ovarian 81.3% | HS 578T breast 67.2% | NCI/ADR-RES ovarian 84.5% | T-47D breast 53% | BT-549 breast 97.3% | MDA-MB-435 melanoma 63.2% | SW-620 colon 86.2% | MCF7 breast 42.2% | HCT-116 colon 49.9% | HCC-2998 colon 60.1% | KM12 colon 41.3% | MDA-MB-468 breast 35.5%

O=C(c1ccccc1)C(c1c[nH]c2ccccc12)c1c[nH]c2ccccc12
active: SR leukemia 7.54% | SW-620 colon 4.95%
inactive: RPMI-8226 leukemia 20.6% | OVCAR-8 ovarian 64.4% | OVCAR-5 ovarian 76.6% | OVCAR-4 ovarian 51.5% | SK-OV-3 ovarian 94.2% | IGROV1 ovarian 56% | OVCAR-3 ovarian 57.9% | HS 578T breast 61% | NCI/ADR-RES ovarian 47.4% | T-47D breast 58% | BT-549 breast 14% | MDA-MB-435 melanoma 36.8% | MCF7 breast 16.4% | HCT-116 colon 20.2% | HCC-2998 colon 83.8% | KM12 colon 51.3% | MDA-MB-468 breast 57.8%

COC(=O)C[C@](O)(CCCC(C)(C)O)C(=O)O[C@H]1C(OC)=C[C@@]23CCCN2CCc2cc4c(cc2[C@@H]13)OCO4
inactive: NCI/ADR-RES ovarian 96.3%
active: SR leukemia -25% | RPMI-8226 leukemia -18.1% | OVCAR-8 ovarian -34.8% | OVCAR-5 ovarian -14.5% | OVCAR-4 ovarian -13.9% | SK-OV-3 ovarian 2% | IGROV1 ovarian -15.7% | OVCAR-3 ovarian -28.5% | HS 578T breast -26% | T-47D breast -7.62% | BT-549 breast -29.9% | MDA-MB-435 melanoma -26.8% | SW-620 colon -22.2% | MCF7 breast -17.7% | HCT-116 colon -29.4% | HCC-2998 colon -61.3% | KM12 colon -15.6% | MDA-MB-468 breast -36.6%

CCOC(=O)/C=C/c1cccc2c1C(=O)NC(C)(c1cc3cc(Br)ccc3oc1=O)N2 (centres undefined)
inactive: SR leukemia 27.7% | RPMI-8226 leukemia 32% | OVCAR-8 ovarian 37.8% | OVCAR-5 ovarian 76.4% | OVCAR-4 ovarian 40.2% | SK-OV-3 ovarian 38.6% | IGROV1 ovarian 18.2% | OVCAR-3 ovarian 48.4% | HS 578T breast 63.2% | NCI/ADR-RES ovarian 42.2% | T-47D breast 18.2% | MDA-MB-435 melanoma 54.7% | SW-620 colon 61.2% | MCF7 breast 35.3% | HCT-116 colon 32.2% | HCC-2998 colon 68.8% | KM12 colon 41.1% | MDA-MB-468 breast 32.3%
active: BT-549 breast -66.3%

Cn1cc(-c2cc(N)n3nc(-c4cn(C)c5ccccc45)cc3n2)c2cc(Br)ccc21
active: SR leukemia 7.44% | RPMI-8226 leukemia 0.257% | OVCAR-8 ovarian -91.9% | OVCAR-5 ovarian 5.47% | OVCAR-4 ovarian -25.6% | IGROV1 ovarian -3.64% | OVCAR-3 ovarian -46.3% | HS 578T breast -7.42% | NCI/ADR-RES ovarian -13.9% | T-47D breast -37.7% | MDA-MB-435 melanoma -72.6% | SW-620 colon -10.6% | MCF7 breast -74.1% | HCT-116 colon -92.9% | HCC-2998 colon -70.2% | KM12 colon -60.4% | MDA-MB-468 breast -24.9%
inactive: SK-OV-3 ovarian 38.9% | BT-549 breast 38%
